43 sequences from publication PMC12820563, “FoxP3 forms a head-to-head dimer in vivo and stabilizes its multimerization on adjacent microsatellites” can be followed below.

Whole data set: some 16,000 sequences, median “rpm ratio (pull-down/input)” near 0.94, cut for the highest 2% near 1.7. What follows is part of a selection rich in the highest values, with near analogues and random picks from the rest.

This test concerns the target T1, MBP-FoxP1dN (Mus musculus, UniProt P58462 326-579).
T1 sequence: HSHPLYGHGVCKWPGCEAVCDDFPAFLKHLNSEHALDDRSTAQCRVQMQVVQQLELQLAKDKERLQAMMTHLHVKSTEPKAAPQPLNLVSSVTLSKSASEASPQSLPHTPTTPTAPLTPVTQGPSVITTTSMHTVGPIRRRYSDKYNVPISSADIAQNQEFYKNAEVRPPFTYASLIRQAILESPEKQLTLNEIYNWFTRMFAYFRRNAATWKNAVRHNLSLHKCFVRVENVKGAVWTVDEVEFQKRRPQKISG
Kind of test: PD-seq (MBP pull-down with sequencing); 20 mM Tris-HCl pH 7.5, 100 mM NaCl, 1.5 mM MgCl2, 0.4 uM protein, 0.1 uM dsDNA library, 30 min, room temperature, amylose pull-down; high values mean tight binding. The settings on record: protein: recombinant; tags: His6-MBP; chain copies: 2; dsDNA, one strand shown. Put shortly: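 Binding is reads-per-million enrichment of pull-down over input, with replicates pooled. It comes from 30 min room-temperature incubation in Tris pH 7.5 buffer with NaCl and MgCl2 of 0.4 µM His6-MBP-tagged, N-terminally truncated mouse FoxP3 or FoxP1 fragment from E. coli with 0.1 µM Klenow-filled degenerate double-stranded DNA library, followed by amylose resin capture, three washes and Illumina sequencing of the released DNA.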
“GATGATTGTTCTCCCAGCTGATGAATTACCATTTTCGAGTAAACAAATTTTCCTAATCTTTCTGTTCAAGCGCCATCTAC”: the binding signal is 1.18 RPM ratio (pull-down/input). As for “GATGATTGTTCTCCCAGCTGATGAATTTCTGTGGTCGAGTAAACAAATTTTCCTAATCTTTCTGTTCAAGCGCCATCTAC”, the binding signal is 0.924 RPM ratio (pull-down/input). With “GATGATTGTTCTCCCAGCTGATGAATTGGACTATTCGAGTAAACAAATTTTCCTAATCTTTCTGTTCAAGCGCCATCTAC” the figure was 0.893 RPM ratio (pull-down/input); with “GATGATTGTTCTCCCAGCTGATGAATTTCCGAGGTCGAGTAAACAAATTTTCCTAATCTTTCTGTTCAAGCGCCATCTAC”, 0.721 RPM ratio (pull-down/input). With “GATGATTGTTCTCCCAGCTGATGAATTGGTTGTTTCGAGTAAACAAATTTTCCTAATCTTTCTGTTCAAGCGCCATCTAC” the figure was 1.45 RPM ratio (pull-down/input); with “GATGATTGTTCTCCCAGCTGATGAATTATTTGATTCGAGTAAACAAATTTTCCTAATCTTTCTGTTCAAGCGCCATCTAC”, 1.05 RPM ratio (pull-down/input). Take “GATGATTGTTCTCCCAGCTGATGAATTAACGCTGTCGAGTAAACAAATTTTCCTAATCTTTCTGTTCAAGCGCCATCTAC”: the binding signal is 0.97 RPM ratio (pull-down/input).

As for “GATGATTGTTCTCCCAGCTGATGAATTATTGTGATCGAGTAAACAAATTTTCCTAATCTTTCTGTTCAAGCGCCATCTAC”, the binding signal is 1.76 RPM ratio (pull-down/input). “GATGATTGTTCTCCCAGCTGATGAATTGTGATTATCGAGTAAACAAATTTTCCTAATCTTTCTGTTCAAGCGCCATCTAC”: the binding signal was 1.74 RPM ratio (pull-down/input). As for “GATGATTGTTCTCCCAGCTGATGAATTTTATTAGTCGAGTAAACAAATTTTCCTAATCTTTCTGTTCAAGCGCCATCTAC”, the binding signal was 1.28 RPM ratio (pull-down/input). For “GATGATTGTTCTCCCAGCTGATGAATTATTATTGTCGAGTAAACAAATTTTCCTAATCTTTCTGTTCAAGCGCCATCTAC”, the binding signal was 3.2 RPM ratio (pull-down/input). Consider “GATGATTGTTCTCCCAGCTGATGAATTTCCTACCTCGAGTAAACAAATTTTCCTAATCTTTCTGTTCAAGCGCCATCTAC”, for which the binding signal was 0.823 RPM ratio (pull-down/input).

In the case of “GATGATTGTTCTCCCAGCTGATGAATTATTGTATTCGAGTAAACAAATTTTCCTAATCTTTCTGTTCAAGCGCCATCTAC”, the binding signal is 1.99 RPM ratio (pull-down/input). Turning to “GATGATTGTTCTCCCAGCTGATGAATTGTTGACGTCGAGTAAACAAATTTTCCTAATCTTTCTGTTCAAGCGCCATCTAC”, the binding signal was 2.22 RPM ratio (pull-down/input).

For “GATGATTGTTCTCCCAGCTGATGAATTTGATGTGTCGAGTAAACAAATTTTCCTAATCTTTCTGTTCAAGCGCCATCTAC”, the binding signal is 1.16 RPM ratio (pull-down/input).

Consider “GATGATTGTTCTCCCAGCTGATGAATTCGGGGCCTCGAGTAAACAAATTTTCCTAATCTTTCTGTTCAAGCGCCATCTAC”, for which the binding signal was 0.744 RPM ratio (pull-down/input). With “GATGATTGTTCTCCCAGCTGATGAATTATGAATATCGAGTAAACAAATTTTCCTAATCTTTCTGTTCAAGCGCCATCTAC”, the binding signal is 1.07 RPM ratio (pull-down/input).

Consider “GATGATTGTTCTCCCAGCTGATGAATTAACAATATCGAGTAAACAAATTTTCCTAATCTTTCTGTTCAAGCGCCATCTAC”, for which the binding signal was 1.87 RPM ratio (pull-down/input). As to “GATGATTGTTCTCCCAGCTGATGAATTCACCACATCGAGTAAACAAATTTTCCTAATCTTTCTGTTCAAGCGCCATCTAC”, the binding signal was 1.12 RPM ratio (pull-down/input).

“GATGATTGTTCTCCCAGCTGATGAATTTATTATATCGAGTAAACAAATTTTCCTAATCTTTCTGTTCAAGCGCCATCTAC”: the binding signal was 1.22 RPM ratio (pull-down/input). With “GATGATTGTTCTCCCAGCTGATGAATTGACCGCGTCGAGTAAACAAATTTTCCTAATCTTTCTGTTCAAGCGCCATCTAC” the figure was 0.965 RPM ratio (pull-down/input); with “GATGATTGTTCTCCCAGCTGATGAATTATTTTACTCGAGTAAACAAATTTTCCTAATCTTTCTGTTCAAGCGCCATCTAC”, 1.2 RPM ratio (pull-down/input); with “GATGATTGTTCTCCCAGCTGATGAATTGTATGACTCGAGTAAACAAATTTTCCTAATCTTTCTGTTCAAGCGCCATCTAC”, 0.974 RPM ratio (pull-down/input).

Turning to “GATGATTGTTCTCCCAGCTGATGAATTAAAGCGCTCGAGTAAACAAATTTTCCTAATCTTTCTGTTCAAGCGCCATCTAC”, the binding signal was 0.953 RPM ratio (pull-down/input). In the case of “GATGATTGTTCTCCCAGCTGATGAATTTGTTATGTCGAGTAAACAAATTTTCCTAATCTTTCTGTTCAAGCGCCATCTAC”, the binding signal is 1.55 RPM ratio (pull-down/input).

With “GATGATTGTTCTCCCAGCTGATGAATTTGCGTGCTCGAGTAAACAAATTTTCCTAATCTTTCTGTTCAAGCGCCATCTAC”, the binding signal is 1.05 RPM ratio (pull-down/input).

Consider “GATGATTGTTCTCCCAGCTGATGAATTCTCCTATTCGAGTAAACAAATTTTCCTAATCTTTCTGTTCAAGCGCCATCTAC”, for which the binding signal is 0.943 RPM ratio (pull-down/input).

In the case of “GATGATTGTTCTCCCAGCTGATGAATTCCTGTGTTCGAGTAAACAAATTTTCCTAATCTTTCTGTTCAAGCGCCATCTAC”, the binding signal was 1.26 RPM ratio (pull-down/input). As for “GATGATTGTTCTCCCAGCTGATGAATTAGCGACCTCGAGTAAACAAATTTTCCTAATCTTTCTGTTCAAGCGCCATCTAC”, the binding signal was 0.762 RPM ratio (pull-down/input). With “GATGATTGTTCTCCCAGCTGATGAATTCTATTTATCGAGTAAACAAATTTTCCTAATCTTTCTGTTCAAGCGCCATCTAC” the figure was 2.58 RPM ratio (pull-down/input); with “GATGATTGTTCTCCCAGCTGATGAATTTGTATATTCGAGTAAACAAATTTTCCTAATCTTTCTGTTCAAGCGCCATCTAC”, 1.71 RPM ratio (pull-down/input). For the sequence “GATGATTGTTCTCCCAGCTGATGAATTCTTGCTGTCGAGTAAACAAATTTTCCTAATCTTTCTGTTCAAGCGCCATCTAC”, the binding signal was 1.45 RPM ratio (pull-down/input).

For the sequence “GATGATTGTTCTCCCAGCTGATGAATTGTTTGCGTCGAGTAAACAAATTTTCCTAATCTTTCTGTTCAAGCGCCATCTAC”, the binding signal is 2.27 RPM ratio (pull-down/input). With “GATGATTGTTCTCCCAGCTGATGAATTTTTACCATCGAGTAAACAAATTTTCCTAATCTTTCTGTTCAAGCGCCATCTAC”, the binding signal was 1.01 RPM ratio (pull-down/input). Regarding “GATGATTGTTCTCCCAGCTGATGAATTGTTTTATTCGAGTAAACAAATTTTCCTAATCTTTCTGTTCAAGCGCCATCTAC”, the binding signal is 1.6 RPM ratio (pull-down/input).

Turning to “GATGATTGTTCTCCCAGCTGATGAATTCTGTGTTTCGAGTAAACAAATTTTCCTAATCTTTCTGTTCAAGCGCCATCTAC”, the binding signal is 1.14 RPM ratio (pull-down/input). Regarding “GATGATTGTTCTCCCAGCTGATGAATTTTTAATCTCGAGTAAACAAATTTTCCTAATCTTTCTGTTCAAGCGCCATCTAC”, the binding signal was 0.864 RPM ratio (pull-down/input).

On to “GATGATTGTTCTCCCAGCTGATGAATTAAAAGTCTCGAGTAAACAAATTTTCCTAATCTTTCTGTTCAAGCGCCATCTAC”, for which the binding signal is 0.816 RPM ratio (pull-down/input). Turning to “GATGATTGTTCTCCCAGCTGATGAATTCTCCGGGTCGAGTAAACAAATTTTCCTAATCTTTCTGTTCAAGCGCCATCTAC”, the binding signal was 0.759 RPM ratio (pull-down/input).

With “GATGATTGTTCTCCCAGCTGATGAATTATCGGCTTCGAGTAAACAAATTTTCCTAATCTTTCTGTTCAAGCGCCATCTAC”, the binding signal was 0.859 RPM ratio (pull-down/input).

Take “GATGATTGTTCTCCCAGCTGATGAATTAAATCAATCGAGTAAACAAATTTTCCTAATCTTTCTGTTCAAGCGCCATCTAC”: the binding signal is 1.01 RPM ratio (pull-down/input).

For the sequence “GATGATTGTTCTCCCAGCTGATGAATTCCTTGTTTCGAGTAAACAAATTTTCCTAATCTTTCTGTTCAAGCGCCATCTAC”, the binding signal was 0.969 RPM ratio (pull-down/input). For “GATGATTGTTCTCCCAGCTGATGAATTTTTGTTTTCGAGTAAACAAATTTTCCTAATCTTTCTGTTCAAGCGCCATCTAC”, the binding signal is 2.71 RPM ratio (pull-down/input).
